Reference: article PMC7862700, “An all-to-all approach to the identification of sequence-specific readers for epigenetic DNA modifications on cytosine”

What was measured:
Test in all cases: DAPPL (digital affinity profiling via proximity ligation, sequencing); 10 mM Tris-HCl pH 7.5, 50 mM NaCl, 1 mM DTT, 4% glycerol, room temperature, 30 min; GST-TFs on glutathione beads, 16-mer random dsDNA library, 0.1% formaldehyde crosslink after washing; high values mean tight binding
[1] = molecular target: T1, FLI1 (Homo sapiens, UniProt Q01543 1-452); conditions: protein: recombinant; tags: N-terminal GST; dsDNA, one strand shown
T1 sequence: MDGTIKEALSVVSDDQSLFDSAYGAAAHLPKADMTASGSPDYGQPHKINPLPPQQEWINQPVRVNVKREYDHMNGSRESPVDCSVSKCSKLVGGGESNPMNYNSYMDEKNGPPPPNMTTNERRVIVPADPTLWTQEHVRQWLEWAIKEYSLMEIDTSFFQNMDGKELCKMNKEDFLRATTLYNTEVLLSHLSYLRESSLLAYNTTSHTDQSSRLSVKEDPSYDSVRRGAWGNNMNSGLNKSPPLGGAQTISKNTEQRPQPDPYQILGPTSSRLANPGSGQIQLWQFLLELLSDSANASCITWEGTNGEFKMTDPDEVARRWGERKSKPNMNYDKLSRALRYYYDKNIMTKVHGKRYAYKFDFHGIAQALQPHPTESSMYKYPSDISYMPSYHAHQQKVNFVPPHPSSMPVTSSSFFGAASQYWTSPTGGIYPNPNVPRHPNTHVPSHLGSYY
In short: (§1)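 Pools of DNA-barcoded human transcription factors, expressed in yeast as GST fusions on glutathione beads and combined with a tag-only sample, were incubated with 200 nmole of a 16-mer random double-stranded DNA library. Incubation took 30 min at room temperature in Tris/NaCl/DTT/glycerol buffer and was followed by washing, 0.1% formaldehyde crosslinking, proximity ligation (BsaI/T4 ligase, 1 h, 37 °C), PCR amplification and sequencing on an Illumina NextSeq500. Binding signal is the ratio of a hexamer's read frequency for a factor to its frequency for the tag-only sample.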

[2] = molecular target: T2, ELK1 (Homo sapiens, UniProt P19419 1-428); conditions: protein: recombinant; tags: N-terminal GST; dsDNA, one strand shown
T2 sequence: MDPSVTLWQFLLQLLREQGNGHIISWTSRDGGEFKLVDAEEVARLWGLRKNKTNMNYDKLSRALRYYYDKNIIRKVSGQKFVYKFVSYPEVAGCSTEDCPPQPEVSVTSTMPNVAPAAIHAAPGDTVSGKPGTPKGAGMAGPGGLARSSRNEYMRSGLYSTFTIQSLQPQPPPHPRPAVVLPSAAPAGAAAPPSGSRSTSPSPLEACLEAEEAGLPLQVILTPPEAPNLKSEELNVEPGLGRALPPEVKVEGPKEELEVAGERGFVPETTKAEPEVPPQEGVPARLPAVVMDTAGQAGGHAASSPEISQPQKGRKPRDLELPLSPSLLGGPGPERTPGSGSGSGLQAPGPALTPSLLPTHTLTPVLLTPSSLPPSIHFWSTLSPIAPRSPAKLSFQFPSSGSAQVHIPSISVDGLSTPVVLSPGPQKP
In short: as §1

[3] = molecular target: T3, GABPA (Homo sapiens, UniProt Q06546 1-454); conditions: protein: recombinant; tags: N-terminal GST; dsDNA, one strand shown
T3 sequence: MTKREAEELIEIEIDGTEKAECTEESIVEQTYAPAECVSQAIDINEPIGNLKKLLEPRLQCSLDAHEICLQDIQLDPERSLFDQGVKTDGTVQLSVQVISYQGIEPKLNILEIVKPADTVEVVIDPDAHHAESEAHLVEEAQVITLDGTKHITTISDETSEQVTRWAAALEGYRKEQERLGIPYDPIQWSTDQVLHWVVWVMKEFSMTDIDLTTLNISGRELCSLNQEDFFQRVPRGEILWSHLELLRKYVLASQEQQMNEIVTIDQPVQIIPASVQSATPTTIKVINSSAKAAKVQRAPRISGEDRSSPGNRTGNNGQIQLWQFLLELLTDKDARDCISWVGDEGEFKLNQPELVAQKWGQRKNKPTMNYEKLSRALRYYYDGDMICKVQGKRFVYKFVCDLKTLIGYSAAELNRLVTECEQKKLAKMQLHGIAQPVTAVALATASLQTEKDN
In short: as §1

[4] = molecular target: T4, ERG (Homo sapiens, UniProt P11308 1-479); conditions: protein: recombinant; tags: N-terminal GST; dsDNA, one strand shown
T4 sequence: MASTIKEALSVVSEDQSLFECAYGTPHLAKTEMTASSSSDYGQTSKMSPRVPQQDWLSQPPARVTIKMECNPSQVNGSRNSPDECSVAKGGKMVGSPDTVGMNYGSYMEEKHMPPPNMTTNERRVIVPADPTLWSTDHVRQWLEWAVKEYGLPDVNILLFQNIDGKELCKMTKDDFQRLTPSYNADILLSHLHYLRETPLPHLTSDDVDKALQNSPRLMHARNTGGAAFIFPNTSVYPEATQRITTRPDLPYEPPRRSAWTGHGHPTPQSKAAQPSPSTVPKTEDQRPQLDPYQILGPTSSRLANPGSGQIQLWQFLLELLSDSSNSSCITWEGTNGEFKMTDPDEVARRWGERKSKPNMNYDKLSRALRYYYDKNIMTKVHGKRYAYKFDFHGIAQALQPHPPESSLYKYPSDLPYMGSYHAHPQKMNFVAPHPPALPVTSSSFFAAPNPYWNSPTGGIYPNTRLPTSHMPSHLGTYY
In short: as §1

[5] = molecular target: ELF1 (Homo sapiens, UniProt P32519 1-619); conditions: protein: recombinant; tags: N-terminal GST; dsDNA, one strand shown
In short: as §1

[6] = molecular target: T5, EHF (Homo sapiens, UniProt Q9NZC4 1-300); conditions: protein: recombinant; tags: N-terminal GST; dsDNA, one strand shown
T5 sequence: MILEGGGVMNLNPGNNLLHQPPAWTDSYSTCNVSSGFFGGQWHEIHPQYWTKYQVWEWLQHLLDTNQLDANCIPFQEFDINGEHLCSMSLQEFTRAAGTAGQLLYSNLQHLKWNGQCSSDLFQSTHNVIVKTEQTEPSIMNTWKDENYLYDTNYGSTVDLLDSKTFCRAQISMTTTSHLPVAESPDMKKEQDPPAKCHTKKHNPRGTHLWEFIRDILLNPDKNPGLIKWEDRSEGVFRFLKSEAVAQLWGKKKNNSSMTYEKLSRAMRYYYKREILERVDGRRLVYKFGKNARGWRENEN
In short: as §1

[7] = molecular target: SPI1 (Homo sapiens, UniProt P17947 1-270); conditions: protein: recombinant; tags: N-terminal GST; dsDNA, one strand shown
In short: as §1

[8] = molecular target: SPIB (Homo sapiens, UniProt Q01892 1-262); conditions: protein: recombinant; tags: N-terminal GST; dsDNA, one strand shown
In short: as §1

[9] = molecular target: T6, ELK3 (Homo sapiens, UniProt P41970 1-407); conditions: protein: recombinant; tags: N-terminal GST; dsDNA, one strand shown
T6 sequence: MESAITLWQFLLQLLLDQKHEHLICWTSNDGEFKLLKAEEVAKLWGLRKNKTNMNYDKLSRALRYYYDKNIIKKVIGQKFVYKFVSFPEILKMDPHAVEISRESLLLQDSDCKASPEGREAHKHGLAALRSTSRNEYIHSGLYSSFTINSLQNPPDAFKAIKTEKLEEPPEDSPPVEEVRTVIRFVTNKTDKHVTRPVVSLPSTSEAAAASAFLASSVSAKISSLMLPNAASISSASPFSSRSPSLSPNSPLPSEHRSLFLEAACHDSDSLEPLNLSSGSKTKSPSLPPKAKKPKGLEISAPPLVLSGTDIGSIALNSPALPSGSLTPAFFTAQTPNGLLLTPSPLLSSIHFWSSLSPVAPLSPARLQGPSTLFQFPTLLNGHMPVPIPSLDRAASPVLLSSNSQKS
In short: as §1

[10] = molecular target: T7, FEV (Homo sapiens, UniProt Q99581 1-238); conditions: protein: recombinant; tags: N-terminal GST; dsDNA, one strand shown
T7 sequence: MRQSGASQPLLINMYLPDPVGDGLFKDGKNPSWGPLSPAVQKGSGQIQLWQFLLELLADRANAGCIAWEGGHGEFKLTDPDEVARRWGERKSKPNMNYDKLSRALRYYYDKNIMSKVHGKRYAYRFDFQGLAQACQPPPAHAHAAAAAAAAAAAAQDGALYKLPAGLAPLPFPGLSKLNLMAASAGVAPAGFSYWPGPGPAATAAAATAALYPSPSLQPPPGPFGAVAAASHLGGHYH
In short: as §1

[11] = molecular target: ETV5 (Homo sapiens, UniProt P41161 1-510); conditions: protein: recombinant; tags: N-terminal GST; dsDNA, one strand shown
In short: as §1

[12] = molecular target: HSF1 (Homo sapiens, UniProt Q00613 1-529); conditions: protein: recombinant; tags: N-terminal GST; chain copies: 3; dsDNA, one strand shown
In short: as §1

[13] = molecular target: T8, SPIC (Homo sapiens, UniProt Q8N5J4 1-248); conditions: protein: recombinant; tags: N-terminal GST; dsDNA, one strand shown
T8 sequence: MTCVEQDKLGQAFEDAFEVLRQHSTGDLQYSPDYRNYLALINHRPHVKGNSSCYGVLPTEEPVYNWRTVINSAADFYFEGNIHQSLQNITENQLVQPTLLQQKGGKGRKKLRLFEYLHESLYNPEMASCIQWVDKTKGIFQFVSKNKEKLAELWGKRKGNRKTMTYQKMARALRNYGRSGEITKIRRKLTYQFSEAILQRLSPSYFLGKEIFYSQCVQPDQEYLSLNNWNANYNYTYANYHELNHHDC
In short: as §1

[14] = molecular target: ELF4 (Homo sapiens, UniProt Q99607 1-663); conditions: protein: recombinant; tags: N-terminal GST; dsDNA, one strand shown
In short: as §1

[15] = molecular target: T9, ELK4 (Homo sapiens, UniProt P28324-2 1-405); conditions: protein: recombinant; tags: N-terminal GST; dsDNA, one strand shown
T9 sequence: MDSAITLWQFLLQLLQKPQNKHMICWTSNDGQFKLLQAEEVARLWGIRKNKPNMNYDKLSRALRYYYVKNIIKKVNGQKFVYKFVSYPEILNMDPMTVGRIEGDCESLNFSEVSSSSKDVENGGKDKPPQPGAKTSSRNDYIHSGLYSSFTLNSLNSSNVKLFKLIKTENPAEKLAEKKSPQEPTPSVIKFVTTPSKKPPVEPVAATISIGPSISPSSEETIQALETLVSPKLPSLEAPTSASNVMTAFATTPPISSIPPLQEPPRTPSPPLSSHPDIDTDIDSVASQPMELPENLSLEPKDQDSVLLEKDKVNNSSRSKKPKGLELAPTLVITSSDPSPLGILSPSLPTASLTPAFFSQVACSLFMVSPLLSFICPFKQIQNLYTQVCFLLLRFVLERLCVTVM
In short: as §1

[16] = molecular target: T10, ETV2 (Homo sapiens, UniProt O00321 1-342); conditions: protein: recombinant; tags: N-terminal GST; dsDNA, one strand shown
T10 sequence: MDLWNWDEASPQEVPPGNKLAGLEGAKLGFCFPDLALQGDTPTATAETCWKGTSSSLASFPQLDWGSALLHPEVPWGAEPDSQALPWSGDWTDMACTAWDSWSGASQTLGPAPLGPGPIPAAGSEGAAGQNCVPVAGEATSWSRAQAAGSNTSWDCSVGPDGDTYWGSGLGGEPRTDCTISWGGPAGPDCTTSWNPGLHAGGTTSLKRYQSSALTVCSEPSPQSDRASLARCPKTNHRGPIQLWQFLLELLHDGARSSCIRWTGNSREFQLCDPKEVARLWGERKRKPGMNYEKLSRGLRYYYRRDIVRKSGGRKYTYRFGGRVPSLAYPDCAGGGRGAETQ
In short: as §1

[17] = molecular target: T11, ELF3 (Homo sapiens, UniProt P78545 1-371); conditions: protein: recombinant; tags: N-terminal GST; dsDNA, one strand shown
T11 sequence: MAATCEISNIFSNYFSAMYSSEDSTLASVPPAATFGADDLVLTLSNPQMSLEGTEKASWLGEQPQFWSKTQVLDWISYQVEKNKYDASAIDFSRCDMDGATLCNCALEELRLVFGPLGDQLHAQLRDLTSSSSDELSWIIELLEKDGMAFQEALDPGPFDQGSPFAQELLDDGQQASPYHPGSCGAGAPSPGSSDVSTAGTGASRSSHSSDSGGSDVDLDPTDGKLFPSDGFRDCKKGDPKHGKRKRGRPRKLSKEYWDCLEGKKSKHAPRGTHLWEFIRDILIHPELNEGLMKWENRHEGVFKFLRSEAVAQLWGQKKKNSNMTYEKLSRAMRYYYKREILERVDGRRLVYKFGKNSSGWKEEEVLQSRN
In short: as §1

[18] = molecular target: CRX (Homo sapiens, UniProt O43186 1-299); conditions: protein: recombinant; tags: N-terminal GST; dsDNA, one strand shown
In short: as §1

[19] = molecular target: ETV1 (Homo sapiens, UniProt P50549 1-477); conditions: protein: recombinant; tags: N-terminal GST; dsDNA, one strand shown
In short: as §1

ELF1, sequence (P32519 whole entry): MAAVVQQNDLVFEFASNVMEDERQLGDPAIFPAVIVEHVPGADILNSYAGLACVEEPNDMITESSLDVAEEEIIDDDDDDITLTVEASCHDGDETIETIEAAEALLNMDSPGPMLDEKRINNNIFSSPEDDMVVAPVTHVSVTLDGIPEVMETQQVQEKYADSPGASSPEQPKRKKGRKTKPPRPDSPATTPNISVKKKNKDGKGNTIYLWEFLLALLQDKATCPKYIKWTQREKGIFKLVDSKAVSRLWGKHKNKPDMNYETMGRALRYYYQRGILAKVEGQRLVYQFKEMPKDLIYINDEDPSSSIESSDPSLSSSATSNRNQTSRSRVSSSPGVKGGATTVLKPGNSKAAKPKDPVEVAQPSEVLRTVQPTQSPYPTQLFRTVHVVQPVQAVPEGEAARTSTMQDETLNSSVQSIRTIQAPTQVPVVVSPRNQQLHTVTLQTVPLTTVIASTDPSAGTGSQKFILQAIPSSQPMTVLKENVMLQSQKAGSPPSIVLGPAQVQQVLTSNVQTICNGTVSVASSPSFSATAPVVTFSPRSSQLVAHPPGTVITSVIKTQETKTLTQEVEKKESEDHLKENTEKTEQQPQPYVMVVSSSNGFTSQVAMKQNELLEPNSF
CRX, sequence (O43186 whole entry): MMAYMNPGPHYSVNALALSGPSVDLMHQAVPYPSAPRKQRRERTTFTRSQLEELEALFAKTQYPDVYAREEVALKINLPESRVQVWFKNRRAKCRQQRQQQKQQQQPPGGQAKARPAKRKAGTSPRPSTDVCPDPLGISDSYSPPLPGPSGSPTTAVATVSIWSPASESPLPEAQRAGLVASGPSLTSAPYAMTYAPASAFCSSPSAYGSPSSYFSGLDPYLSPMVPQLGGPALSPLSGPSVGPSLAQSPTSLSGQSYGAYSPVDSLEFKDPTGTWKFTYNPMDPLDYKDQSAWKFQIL
ELF4, sequence (Q99607 whole entry): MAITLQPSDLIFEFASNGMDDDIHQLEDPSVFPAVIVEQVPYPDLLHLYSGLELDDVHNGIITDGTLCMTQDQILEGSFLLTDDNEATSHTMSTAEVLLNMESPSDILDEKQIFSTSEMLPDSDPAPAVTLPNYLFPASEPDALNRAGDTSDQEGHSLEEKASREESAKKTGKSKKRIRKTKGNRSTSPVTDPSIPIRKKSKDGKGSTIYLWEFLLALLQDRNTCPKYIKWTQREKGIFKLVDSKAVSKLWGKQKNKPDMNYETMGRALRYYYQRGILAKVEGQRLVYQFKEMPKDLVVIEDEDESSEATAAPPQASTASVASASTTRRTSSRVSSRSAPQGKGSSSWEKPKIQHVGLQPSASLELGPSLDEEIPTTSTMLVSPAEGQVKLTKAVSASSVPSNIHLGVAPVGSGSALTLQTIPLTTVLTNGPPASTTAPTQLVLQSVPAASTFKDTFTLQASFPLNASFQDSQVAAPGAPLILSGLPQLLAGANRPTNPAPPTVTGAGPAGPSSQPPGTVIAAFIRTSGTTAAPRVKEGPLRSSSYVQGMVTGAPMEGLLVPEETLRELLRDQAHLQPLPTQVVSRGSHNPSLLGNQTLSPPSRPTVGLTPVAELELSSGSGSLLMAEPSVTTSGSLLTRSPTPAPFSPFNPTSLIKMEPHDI
SPIB, sequence (Q01892 whole entry): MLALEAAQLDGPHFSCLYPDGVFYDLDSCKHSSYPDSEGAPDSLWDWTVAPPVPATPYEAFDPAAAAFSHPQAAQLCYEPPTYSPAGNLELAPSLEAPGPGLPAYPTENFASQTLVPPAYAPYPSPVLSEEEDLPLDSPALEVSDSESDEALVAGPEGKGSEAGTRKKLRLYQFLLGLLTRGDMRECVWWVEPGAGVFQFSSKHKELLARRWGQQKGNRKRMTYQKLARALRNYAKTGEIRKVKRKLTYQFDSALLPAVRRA
ETV5, sequence (P41161 whole entry): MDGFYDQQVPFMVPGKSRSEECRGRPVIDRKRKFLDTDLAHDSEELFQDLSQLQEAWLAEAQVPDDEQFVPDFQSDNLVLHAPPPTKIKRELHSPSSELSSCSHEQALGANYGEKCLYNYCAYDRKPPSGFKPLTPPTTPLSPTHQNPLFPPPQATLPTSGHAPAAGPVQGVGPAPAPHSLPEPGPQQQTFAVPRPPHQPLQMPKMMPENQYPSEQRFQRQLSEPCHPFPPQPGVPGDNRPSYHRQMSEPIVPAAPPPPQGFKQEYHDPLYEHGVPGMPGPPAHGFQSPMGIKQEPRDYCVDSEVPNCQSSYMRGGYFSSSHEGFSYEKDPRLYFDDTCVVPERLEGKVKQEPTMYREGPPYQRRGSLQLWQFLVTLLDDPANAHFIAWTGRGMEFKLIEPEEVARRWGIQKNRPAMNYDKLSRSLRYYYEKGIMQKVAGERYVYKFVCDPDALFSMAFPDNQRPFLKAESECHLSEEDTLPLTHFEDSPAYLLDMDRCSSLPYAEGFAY
ETV1, sequence (P50549 whole entry): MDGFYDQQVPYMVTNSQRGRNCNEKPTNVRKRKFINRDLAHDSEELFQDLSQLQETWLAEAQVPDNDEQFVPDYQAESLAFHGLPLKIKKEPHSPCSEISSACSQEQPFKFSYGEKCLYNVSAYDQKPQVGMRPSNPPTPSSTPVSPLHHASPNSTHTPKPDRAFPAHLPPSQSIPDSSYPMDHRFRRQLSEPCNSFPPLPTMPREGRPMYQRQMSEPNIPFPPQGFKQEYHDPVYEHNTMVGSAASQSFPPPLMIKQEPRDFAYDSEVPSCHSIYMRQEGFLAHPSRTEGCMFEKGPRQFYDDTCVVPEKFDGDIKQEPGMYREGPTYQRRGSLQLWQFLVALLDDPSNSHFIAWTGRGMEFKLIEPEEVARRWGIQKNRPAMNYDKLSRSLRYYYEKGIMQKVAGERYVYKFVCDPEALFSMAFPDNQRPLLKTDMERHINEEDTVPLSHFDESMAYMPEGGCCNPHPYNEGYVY
HSF1, sequence (Q00613 whole entry): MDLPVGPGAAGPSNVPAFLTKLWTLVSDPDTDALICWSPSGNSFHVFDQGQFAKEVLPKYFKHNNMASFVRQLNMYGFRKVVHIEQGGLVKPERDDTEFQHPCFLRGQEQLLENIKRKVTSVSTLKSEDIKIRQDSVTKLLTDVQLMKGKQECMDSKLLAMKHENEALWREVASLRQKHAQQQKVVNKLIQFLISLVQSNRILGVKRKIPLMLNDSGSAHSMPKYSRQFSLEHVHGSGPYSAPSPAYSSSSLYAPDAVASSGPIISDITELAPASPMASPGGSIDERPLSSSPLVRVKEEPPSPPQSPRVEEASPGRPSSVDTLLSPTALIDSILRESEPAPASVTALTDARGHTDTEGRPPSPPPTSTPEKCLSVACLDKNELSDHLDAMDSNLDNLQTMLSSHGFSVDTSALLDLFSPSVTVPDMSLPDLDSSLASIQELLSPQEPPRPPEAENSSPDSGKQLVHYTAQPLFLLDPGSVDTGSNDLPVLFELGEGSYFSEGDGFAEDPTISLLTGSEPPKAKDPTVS

Q: Which results are given for TGTACT?
A: binding signal [1]: 1.28 fold enrichment (6-mer frequency, TF over GST control); binding signal [2]: 1.44 fold enrichment (6-mer frequency, TF over GST control); binding signal [3]: 1.24 fold enrichment (6-mer frequency, TF over GST control); binding signal [4]: 1.24 fold enrichment (6-mer frequency, TF over GST control); binding signal [5]: 1.35 fold enrichment (6-mer frequency, TF over GST control); binding signal [6]: 1.3 fold enrichment (6-mer frequency, TF over GST control); binding signal [7]: 1.25 fold enrichment (6-mer frequency, TF over GST control); binding signal [8]: 1.21 fold enrichment (6-mer frequency, TF over GST control); binding signal [9]: 1.35 fold enrichment (6-mer frequency, TF over GST control); binding signal [10]: 1.41 fold enrichment (6-mer frequency, TF over GST control); binding signal [11]: 1.34 fold enrichment (6-mer frequency, TF over GST control); binding signal [12]: 1.18 fold enrichment (6-mer frequency, TF over GST control); binding signal [13]: 1.18 fold enrichment (6-mer frequency, TF over GST control); binding signal [14]: 1.29 fold enrichment (6-mer frequency, TF over GST control); binding signal [15]: 1.2 fold enrichment (6-mer frequency, TF over GST control); binding signal [16]: 1.3 fold enrichment (6-mer frequency, TF over GST control); binding signal [17]: 1.23 fold enrichment (6-mer frequency, TF over GST control); binding signal [18]: 1.15 fold enrichment (6-mer frequency, TF over GST control); binding signal [19]: 1.34 fold enrichment (6-mer frequency, TF over GST control)
